Laboratory results: PubChem BioAssay (NCATS)
Inconclusive results are not listed. Active and inactive are the calls of the source. Calls come from the whole dose curve; as a rule, active = well fitted curve in the direction sought with a large enough effect; inconclusive = small, poorly fitted or top-dose-only effect, or another doubt; inactive = no such curve, though single readings can be large; an effect the other way counts as inactive or inconclusive. Where a SMILES comes first, the peptide text is derived from it. [ ]: non-standard residue; d: D form. ξ: configuration not given here. ξPhe(βξ-Me) = CC(c1ccccc1)C(N)C(=O)O; GABA = NCCCC(=O)O

Columns and labels:
Es-2 = experiment: Primary qHTS to identify gynecologic anti-cancer compounds using libraries of approved drugs and bioactive compounds (AID 1345084); conditions: Gynecologic cancer cell panel viability, ATPlite luminescence, 48 h; series mostly up to 57.5 µM; note: nearly all actives have a fitted effect of over 55% in size
Outline: (§1)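 Luminescence from the ATPlite ATP-monitoring reagent indicates viable cell number; lower signal means cytotoxicity. Cells received compound 16 h after seeding and were exposed for 48 h across five concentrations.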

HeLa = experiment: as above; conditions: Gynecologic cancer cell panel viability, ATPlite luminescence, 48 h; series mostly up to 57.5 µM
Outline: as §1

Hek293T = experiment: as above; conditions: Gynecologic cancer cell panel viability, ATPlite luminescence, 48 h, control line for the selectivity index; series mostly up to 57.5 µM
Outline: as §1

JEG-3 = experiment: as above; conditions: Gynecologic cancer cell panel viability, ATPlite luminescence, 48 h; series mostly up to 57.5 µM
Outline: as §1

OV90 = experiment: as above; conditions: Gynecologic cancer cell panel viability, ATPlite luminescence, 48 h; series mostly up to 57.5 µM
Outline: as §1

PA-1 = experiment: as above; conditions: Gynecologic cancer cell panel viability, ATPlite luminescence, 48 h; series mostly up to 57.5 µM
Outline: as §1

Tov-21-G = experiment: as above; conditions: Gynecologic cancer cell panel viability, ATPlite luminescence, 48 h; series mostly up to 57.5 µM
Outline: as §1

Tov112D = experiment: as above; conditions: Gynecologic cancer cell panel viability, ATPlite luminescence, 48 h; series mostly up to 57.5 µM
Outline: as §1

SKOV3 = experiment: as above; conditions: Gynecologic cancer cell panel viability, ATPlite luminescence, 48 h; series mostly up to 57.5 µM
Outline: as §1

[1] = qHTS assay to identify inhibitors of the type 1 interferon - major histocompatibility complex class I in skeletal muscle: Counter screen cell viability and HiBit confirmation (AID 1347412); conditions: iHSKM muscle cells + IFN-b, HiBiT or CellTiter-Glo, 24 h; for activity change, negative = inhibition: at 45.9 µM (top of the series); for all read-outs here: nearly all actives have a fitted effect of over 60% in size
Outline: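 Human myoblast knock-in line, 4.0 ng/ml IFN-beta stimulation, 24 h compound treatment. Endpoints: HiBiT lytic luminescence (HLA-B level) and CellTiter Glo (ATP). Dosing 12 concentrations, 3-fold steps, 46 uM highest final.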

astro = experiment: Drug repurposing screens with cells derived from glioblastoma tumor samples (AID 1345199); conditions: viability, ATP luminescence, 48 h; series mostly up to 45.9 µM; note: nearly all actives have a fitted effect of over 40% in size
Outline: (§2)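 Four patient lines of CD133+ GBM neurospheres were screened at several concentrations; hits were retested in those lines plus three slower-growing GBM lines, using 48-hour treatment and ATP-based viability.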

[2] = as above; conditions: GBM patient neurospheres viability, ATP luminescence, 48 h; at 46.1 µM (top of the series); tumour line C
Outline: as §2
% is set by controls: 0 for no effect and ±100 for the full control effect; potency is the fitted concentration of half-maximal effect.

C=C(C)C1CC2(CO)C(=CC1=O)CCC(O)C2C (stereo unspecified)
inactive: Potency (Es-2) | Potency (HeLa) | Potency (Hek293T) | Potency (JEG-3) | Potency (OV90) | Potency (PA-1) | Potency (Tov-21-G) | Potency (Tov112D)

O=C1N(CC2CCCCN2)CCN1c1ccccc1 (stereo unspecified)
inactive: Potency (Es-2) | Potency (HeLa) | Potency (Hek293T) | Potency (JEG-3) | Potency (OV90) | Potency (PA-1) | Potency (Tov-21-G) | Potency (Tov112D)

C=C1CCC2C(C)(C)CC(=O)CC2(C)C1CCC(C)CCOC(C)=O (stereo unspecified)
inactive: Potency (Es-2) | Potency (HeLa) | Potency (Hek293T) | Potency (JEG-3) | Potency (OV90) | Potency (PA-1) | Potency (Tov-21-G) | Potency (Tov112D)

COc1cc(C)c(C(=O)O[C@H]2[C@@H](O)[C@H](n3ccc(=O)[nH]c3=O)O[C@@H]2CO)c(OC)c1
inactive: Potency (Es-2) | Potency (HeLa) | Potency (Hek293T) | Potency (JEG-3) | Potency (OV90) | Potency (PA-1) | Potency (Tov-21-G) | Potency (Tov112D)

COCC(=O)N1CCc2cc(-c3csc(NC(=O)c4cc(OC)cc(OC)c4)n3)ccc21
inactive: Potency (Es-2) | Potency (HeLa) | Potency (Hek293T) | Potency (JEG-3) | Potency (OV90) | Potency (PA-1) | Potency (Tov-21-G) | Potency (Tov112D)

CNc1nc(Nc2cnn([C@H]3CCN(C4COC4)C[C@@H]3F)c2Cl)ncc1C(F)(F)F
inactive: Potency (Es-2) | Potency (HeLa) | Potency (Hek293T) | Potency (JEG-3) | Potency (OV90) | Potency (SKOV3) | Potency (Tov-21-G) | Potency (Tov112D)

CC(C)CC1NC(=O)C(C(C)c2ccccc2)NC(=O)C(C(C)C)NC(=O)C(C)NC(=O)CCCNC(=O)C(Cc2c[nH]c3ccccc23)NC(=O)C(C)NC1=O (stereo not drawn) (cyclo([GABA]AV[ξPhe(βξ-Me)]LAW); configuration not given here)
inactive: Potency (Es-2) | Potency (HeLa) | Potency (Hek293T) | Potency (JEG-3) | Potency (OV90) | Potency (PA-1) | Potency (Tov-21-G) | Potency (Tov112D)

CC(C)C1(O[C@@H]2O[C@H](CO)[C@@H](O)[C@H](O)[C@H]2O)CC=C(CO)CC1 (stereo partly specified)
inactive: Potency (Es-2) | Potency (HeLa) | Potency (Hek293T) | Potency (JEG-3) | Potency (OV90) | Potency (SKOV3) | Potency (Tov-21-G) | Potency (Tov112D)

CC(C)Nc1cc(-c2c[nH]c(C(=O)N[C@H](CO)c3cccc(Cl)c3)c2)c(Cl)cn1
inactive: Potency (HeLa) | Potency (Hek293T) | Potency (JEG-3) | Potency (SKOV3) | Potency (Tov112D)

CN(C)C/C=C/C(=O)Nc1ccc(C(=O)Nc2cccc(Nc3ncc(Cl)c(-c4c[nH]c5ccccc45)n3)c2)cc1
inactive: activity change, negative = inhibition ([1]; Viability) -19.3%
active: Potency (Es-2) 1780 nM | Potency (HeLa) 891 nM | Potency (Hek293T) 1260 nM | Potency (JEG-3) 3550 nM | Potency (PA-1) 891 nM | Potency (Tov112D) 631 nM | Potency ([1]; HiBiT) 442 nM

OC[C@H]1O[C@@H](Oc2cc(O)cc(/C=C/c3ccc(O)cc3)c2)[C@H](O)[C@@H](O)[C@@H]1O
inactive: Potency (OV90)

CC1CCC2(C(=O)OC3OC(CO)C(O)C(O)C3O)CCC3(C)C(=CCC4C5(C)CC(O)C(O)C(C)(C(=O)O)C5CCC43C)C2C1(C)O (stereo unspecified)
inactive: Potency (Es-2) | Potency (HeLa) | Potency (Hek293T) | Potency (JEG-3) | Potency (OV90) | Potency (SKOV3) | Potency (Tov-21-G) | Potency (Tov112D)

N#Cc1ccc2[nH]c(O)c(-c3ccc(CN4CCOCC4)cn3)c2c1
inactive: Potency (Es-2) | Potency (Hek293T) | Potency (JEG-3) | Potency (OV90) | Potency (PA-1) | Potency (SKOV3) | Potency (Tov-21-G) | Potency (Tov112D)

Nc1ccn([C@@H]2C(F)=C(CO)[C@@H](O)[C@H]2O)c(=O)n1
inactive: Potency (HeLa) | Potency (JEG-3) | Potency (OV90)
active: Potency (PA-1) 2240 nM

OC[C@H]1O[C@@H](n2cnc3c(NCc4ccc(O)cc4)ncnc32)[C@H](O)[C@@H]1O
inactive: Potency (Es-2) | Potency (Hek293T) | Potency (OV90) | Potency (PA-1) | Potency (SKOV3)

COC1CC(=O)C23C(=O)NC(CC(C)C)C2C(C)C(C)=CC3/C=C(\C)CCC1O (stereo unspecified)
inactive: Potency (Es-2) | Potency (HeLa) | Potency (JEG-3) | Potency (OV90) | Potency (PA-1) | Potency (SKOV3) | Potency (Tov-21-G) | Potency (Tov112D)

COc1cc2c(Nc3ccc(Cl)c(Cl)c3F)ncnc2cc1OCC1C[C@@H]2CN(C)C[C@@H]2C1 (stereo partly specified)
active: Potency (OV90) 20000 nM | Potency (SKOV3) 14100 nM | Potency (Tov112D) 17800 nM | Potency ([1]; HiBiT) 19800 nM | Potency ([1]; Viability) 17600 nM

CC(=O)c1cnc2ccc(-c3cc(Cl)c(O)c(Cl)c3)nc2c1NC1CCC(CN(C)C)CC1 (stereo unspecified)
active: Potency (Es-2) 891 nM | Potency (Hek293T) 562 nM | Potency (PA-1) 501 nM | Potency (SKOV3) 891 nM | Potency (Tov112D) 447 nM | Potency ([1]; HiBiT) 99.1 nM
inactive: activity change, negative = inhibition ([1]; Viability) -15.7%

C=Cc1cc(O)cc2nc(-c3ccc(O)c(F)c3)oc12
inactive: Potency (Es-2) | Potency (HeLa) | Potency (Hek293T) | Potency (JEG-3) | Potency (PA-1) | Potency (SKOV3) | Potency (Tov-21-G) | Potency (Tov112D)

COc1cc(C(C)=O)ccc1O[C@@H]1O[C@H](CO[C@@H]2O[C@@H](C)[C@H](O)[C@@H](O)[C@H]2O)[C@@H](O)[C@H](O)[C@H]1O
inactive: Potency (Es-2) | Potency (HeLa) | Potency (Hek293T) | Potency (JEG-3) | Potency (OV90) | Potency (Tov-21-G) | Potency (Tov112D)

Cc1cc(Nc2ncc(Cl)c(Nc3ccccc3S(=O)(=O)C(C)C)n2)c(OC(C)C)cc1C1CCNCC1
active: Potency ([1]; Viability) 27900 nM
inactive: Potency (Es-2) | Potency (HeLa) | Potency (Hek293T) | Potency (JEG-3) | Potency (PA-1) | Potency (Tov-21-G) | Potency (Tov112D)

O=C(Nc1cccnn1)N1CCC(=Cc2cccc(Oc3ccc(C(F)(F)F)cn3)c2)CC1
inactive: Potency (Es-2) | Potency (HeLa) | Potency (JEG-3) | Potency (Tov-21-G) | Potency (Tov112D)

CN(NC(=O)CC(=O)NN(C)C(=S)c1ccccc1)C(=S)c1ccccc1
inactive: Potency (Es-2) | Potency (HeLa) | Potency (Hek293T) | Potency (JEG-3) | Potency (Tov112D)
active: Potency (Tov-21-G) 1120 nM

O=C(O)C[C@H](O)C[C@H](O)/C=C/c1c(C2CC2)nc2ccccc2c1-c1ccc(F)cc1
active: Potency (HeLa) 8910 nM | Potency (PA-1) 10000 nM | Potency (Tov112D) 11200 nM | Potency (astro) 398 nM
inactive: Potency (JEG-3)

C[C@]12C=CC(=O)N[C@@H]1CC[C@@H]1[C@@H]2CC[C@]2(C)[C@@H](C(=O)Nc3cc(C(F)(F)F)ccc3C(F)(F)F)CC[C@@H]12
inactive: activity, negative = cell killing [2] -29.8%

Oc1ccc([C@H]2COc3cc(O)ccc3C2)cc1
inactive: Potency (Es-2) | Potency (Hek293T) | Potency (JEG-3) | Potency (OV90) | Potency (PA-1) | Potency (SKOV3) | Potency (Tov-21-G) | Potency (Tov112D)
